Compound activity: PubChem, Sanford-Burnham Center for Chemical Genomics
tim23-1 inh: growth inhibitors of tim23-1 mutant yeast, primary screen, luminescence, uHTS. actives 1.3% (n = 330,000). S. cerevisiae tim23-1 growth, BacTiter-Glo luminescence, 24 h. inhibition, % at 20 µM. AID 463212, 2010;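 active means growth inhibition of the mutant yeast at or above 50%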;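 further: temperature-sensitive mutant grown at 25 °C; plate controls were DMSO-treated mutant yeast for no effect and medium wells lacking yeast for full effect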
TIM10 inh: growth inhibitors of isogenic TIM10 control yeast, primary screen, counter-screen for tim10-1 yeast inhibitor project, luminescence, uHTS; S. cerevisiae TIM10 strain growth, BacTiter-Glo luminescence, 24 h; inhibition, % at 10 µM; actives 1.4% (n = 330,000);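 active means inhibition of 40% or more at the single tested concentration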;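 further: wild-type TIM10 isogenic control strain grown at permissive 25 °C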
NALP3 yeast inh: NALP3 inflammasome inhibitors in reconstituted yeast, primary screen, luminescence, uHTS; AID 2825, 2010; Yeast reconstituted NLRP3/ASC/caspase-1, beta-gal luminescence, 24 h; actives 0.39% (n = 330,000); inhibition, % at 10 µM;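 active means inhibition of 50% or more; inactive means inhibition below 50%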;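 further: plate controls were induced DMSO wells for no effect and uninduced yeast grown without galactose for full effect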
tim10-1 inh: growth inhibitors of tim10-1 mutant yeast, primary screen, luminescence, uHTS. inhibition, % at 20 µM. S. cerevisiae tim10-1 ts strain growth, BacTiter-Glo, 24 h. actives 2.2% (n = 330,000). AID 463190, 2010;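 active means inhibition of at least 40%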;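 further: mutant grown at 25 °C; 0% = DMSO wells with yeast and 100% = wells holding no yeast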
NALP1 inh: NALP1 inflammasome inhibitors in reconstituted yeast, colorimetric, S. cerevisiae, triplicate retest | inhibition, % at 10 µM | S. cerevisiae NALP1/ASC/caspase-1 growth, X-gal OD620, 72 h | actives 0.61% (n = 280,000); in the data active means inhibition mostly above about 24%, no sharp cut-off; inactive means mostly below about 32%
NALP3 confirm: NALP3 inhibitors retested in yeast, confirmation, luminescence, single concentration. actives 81% (n = 1,300). inhibition, % at 10 µM. shares compounds with NALP3 yeast inh. yeast expressing human NALP3; in the data active means inhibition above about 48%
Casp1 ASC ctr: CASP1-PYCARD signaling inhibition in yeast, confirmatory test, counterassay for NLRP3 inhibitor program, one-dose. shares compounds with NALP3 yeast inh. yeast expressing Caspase-1-ASC, luminescence counter screen. inhibition, % at 10 µM. actives 66% (n = 1,000)
NALP3 yeast rt: NALP3 inhibitors in yeast, repeat test, confirmation, luminescence, single concentration, retest | shares compounds with NALP3 yeast inh | yeast expressing human NALP3, luminescence read-out | inhibition, % at 10 µM | actives 53% (n = 1,000)
Active calls of the source: *; / = no result shown. Compounds with a hit are over-represented: about 4% of the library has one in this group of screens. Unless noted, no stated cut-off is given here; in the data, active means inhibition above about 50%; inactive means the rest.

SMILES | tim23-1 inh | TIM10 inh | NALP3 yeast inh | tim10-1 inh | NALP1 inh | NALP3 confirm | Casp1 ASC ctr | NALP3 yeast rt
NC(=O)NC(=O)CN1C(=O)NC2(CCOc3ccccc32)C1=O (centres undefined) | -1 | 7 | 5 | -17 | 6 | / | / | /
Cc1cc(C)c(S(N)(=O)=O)c(C)c1N(C)S(=O)(=O)c1ccc(Cl)cc1 | 15 | -2 | 14 | 5 | 8 | / | / | /
O=C(CN1CCN(Cc2cccc(Cl)c2)C1=O)NCc1cccs1 | 2 | -10 | -3 | 2 | 10 | / | / | /
COc1ccc(-c2cc(=Nc3ccc(C(=O)O)cc3)c3cc(C)ccc3o2)cc1 | 27 | 29 | 53* | 32 | 4 | 72* | 57* | 41
O=C(Nn1c(=S)[nH]c2ccccc2c1=O)c1ccncc1 | -6 | 1 | 17 | -5 | 0 | / | / | /
COc1cc(C=O)ccc1OCCSc1ccc(C)cc1 | 21 | -24 | 18 | 17 | / | / | / | /
COc1ccc(C(=O)NC(=S)NNC(=O)c2cccc(C)c2)cc1 | 23 | 16 | 51* | 21 | / | 48 | 49 | 48
Clc1cc2nc3ccccn3c2cc1Cl | 30 | 17 | 67* | 12 | 1 | 30 | / | /
COc1cc(CNC(C)c2ccccc2)cc(Cl)c1OCC(=O)Nc1ccccc1 (centres undefined) | 20 | 21 | 53* | 7 | 4 | 44 | / | /
Clc1ccc(OCc2nnnn2-c2ccccc2)cc1 | 30 | 7 | -114 | 39 | -35 | -41 | / | /
CCOc1ccc(N2CC(C(=O)Nc3c(C)n(C)n(-c4ccccc4)c3=O)CC2=O)cc1 (centres undefined) | 2 | -4 | -10 | 11 | -6 | / | / | /
COc1ccc(-c2ccc(S(=O)(=O)N3CCCC3)cc2)cc1 | 28 | 12 | 53* | -12 | 11 | 47 | 54* | 44
CCOC(=O)Cc1csc(NC(=O)c2ccc(Cl)s2)n1 | 41 | -14 | 63* | -12 | 29 | 73* | 75* | 71*
COC(=O)c1ccccc1NC(=O)C1CCCN(S(=O)(=O)c2ccc(OC)cc2)C1 (centres undefined) | 40 | -16 | 64* | 26 | 52 | 77* | 63* | 60*
CCc1ccc(-n2cc(-c3ccc([N+](=O)[O-])cc3)[nH]c2=S)cc1 | 35 | 31 | 15 | 33 | -4 | / | / | /
CCn1c(-c2ccccc2O)n[nH]c1=S | 3 | -3 | 2 | -7 | -6 | / | / | /
COc1ccc(N(C)S(=O)(=O)c2ccc(Cl)c(C(=O)NNC(=O)c3ccccc3O)c2)cc1 | 25 | 11 | 5 | 16 | / | / | / | /
c1ccc(-c2ccc(-c3nccc4ccccc34)[nH]2)cc1 | / | / | / | / | 2 | / | / | /
CCn1c(C)csc1=NC(=O)c1ccccc1 | 25 | 18 | 53* | -27 | -4 | 61* | 48 | 44
O=C(NC1CCCCC1)c1cc2cc(Br)ccc2o1 | 28 | -17 | 45 | 7 | 10 | / | / | /
COc1ccccc1NC(=S)NCCc1ccc(Cl)cc1 | 3 | 39 | -19 | 40 | -5 | / | / | /
COc1ccc2cc(C(=O)N3CCC(Cc4ccccc4)CC3)[nH]c2c1 | 10 | 4 | 4 | 16 | 17 | / | / | /
Cc1ccc(C)c(NC(=O)CN(C)C(=O)c2cc(-c3cccs3)nn2-c2ccccc2)c1 | 18 | -9 | -4 | 29 | 7 | / | / | /
O=C(Nc1ccc2c(c1)OCCO2)c1cc2ccccc2o1 | 30 | 30 | 53* | 2 | 18 | 69* | 63* | 73*
CCOc1cc(C)c(S(=O)(=O)N2CCCCC2)cc1C | 13 | -12 | 74* | -2 | 1 | 76* | 80* | 65*
SMILES | tim23-1 inh | TIM10 inh | NALP3 yeast inh | tim10-1 inh | NALP1 inh | NALP3 confirm | Casp1 ASC ctr | NALP3 yeast rt
CC1(C)O[C@@H]2[C@H](O1)[C@@H](COS(=O)(=O)O)O[C@H]2n1cc(Br)c(=O)[nH]c1=O | 7 | -2 | 11 | -11 | / | / | / | /
N/C(=N\OC(=O)CCCOc1ccccc1)c1cccc(Br)c1 | 22 | 31 | 5 | 34 | 1 | / | / | /
S=C(Nc1cc(Cl)cc(Cl)c1)NC1CCN(Cc2ccccc2)CC1 | 7 | 16 | 56* | 12 | 10 | 53* | / | /
COc1ccc(NC(=O)C23CC4CC(CC(Cl)(C4)C2)C3)cc1S(=O)(=O)N1CCOCC1 | 13 | -3 | 5 | 6 | / | / | / | /
COc1ccccc1NC(=O)N1C2CCCC1CC(NC(=O)c1ccccc1)C2 (centres undefined) | -1 | 2 | 8 | 11 | 6 | / | / | /
CCCCc1c(O)nc(SCC(=O)O)[nH]c1=O | 4 | -16 | 3 | -2 | -3 | / | / | /
CNc1c(NC(=O)C2CCC(C)CC2)c(=O)oc2ccccc12 (centres undefined) | 4 | -15 | 8 | 16 | 7 | / | / | /
O=S(=O)(c1cccs1)N1CCN(c2ccc(Cl)cc2)CC1 | 25 | -14 | 58* | 11 | 33 | 63* | 46 | 37
c1ccc2oc(SCc3cn4ccccc4n3)nc2c1 | 39 | 5 | 56* | 17 | 23 | 69* | 69* | 53*
NCCc1nnc(SCc2ccccc2)o1 | 3 | -9 | 61* | 7 | 16 | 75* | 61* | 61*
COC(=O)C1C2C=CC3(CN(c4cccc(Cl)c4)C(=O)C13)O2 (centres undefined) | 15 | 4 | 2 | 14 | -22 | / | / | /
O=C(/C=C/c1cccc([N+](=O)[O-])c1)N1CCOCC1 | 9 | -3 | 6 | 6 | 30 | / | / | /
COc1cccc(OC)c1C(=O)NCCc1ccccc1 | 0 | -33 | -2 | -25 | / | / | / | /
CCOc1ccc(C(O)(CCC(C)C)C(CN2CCOCC2)c2ccccc2)cc1 (centres undefined) | 49 | 28 | 14 | 23 | -8 | / | / | /
CC12CC3(C)CC(C)(C1)CC(NC(=O)N1CCCC1)(C2)C3 | 47 | 38 | 94* | 36 | 8 | 49* | 98* | 99*
CCCCN(CC)CCCNC(=O)c1cc2cc3ccc(C)cc3nc2o1 | 23 | 32 | 8 | 25 | 18 | / | / | /
CCOc1ccc(-n2ccn(CC(=O)NCCc3ccccc3)c(=O)c2=O)cc1 | 17 | 9 | 10 | 18 | / | / | / | /
COc1cccc(-c2nc(C#N)c(N3CCN(C(=O)c4ccco4)CC3)o2)c1 | 33 | 3 | 28 | 23 | 12 | / | / | /
Cc1ccc(SCCNC(=S)Nc2cc(C)cc(C)c2)cc1 | 7 | 15 | 55* | -2 | 15 | 61* | 50* | 38
O=c1cc(-c2ccccc2Cl)oc2ccc([N+](=O)[O-])c(O)c12 | 12 | 11 | 57* | 10 | 43 | 72* | 29 | 57*
Cc1ccc(CN2CCSc3sccc3C2=O)cc1 | 16 | -25 | 81* | -15 | 26* | 74* | 89* | 77*
CCOC(=O)CN1C(=O)CCSc2ccc(Cl)cc21 | 4 | 7 | 2 | -3 | -16 | / | / | /
